Data taken from publication PMC7862700, “An all-to-all approach to the identification of sequence-specific readers for epigenetic DNA modifications on cytosine”.

How the values were obtained:
Test in all cases: DAPPL (digital affinity profiling via proximity ligation, sequencing); 10 mM Tris-HCl pH 7.5, 50 mM NaCl, 1 mM DTT, 4% glycerol, room temperature, 30 min; GST-TFs on glutathione beads, 16-mer random dsDNA library, 0.1% formaldehyde crosslink after washing; high values mean tight binding
[1] = biological target: T1, FEV (Homo sapiens, UniProt Q99581 1-238); details: protein: recombinant; tags: N-terminal GST; dsDNA, one strand shown
T1 sequence: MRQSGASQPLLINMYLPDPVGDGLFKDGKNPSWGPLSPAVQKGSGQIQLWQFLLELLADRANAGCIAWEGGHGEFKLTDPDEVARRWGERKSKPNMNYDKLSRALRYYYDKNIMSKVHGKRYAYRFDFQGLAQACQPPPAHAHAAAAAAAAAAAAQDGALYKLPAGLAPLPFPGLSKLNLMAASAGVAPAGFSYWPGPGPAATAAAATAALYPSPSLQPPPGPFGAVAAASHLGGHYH
Method in brief: (§1)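 Yeast served to express human transcription factors as GST fusions, which were then captured on glutathione beads and labelled with DNA barcodes. Pooled with a tag-only sample, they were incubated with 200 nmole of a 16-mer random double-stranded DNA library for 30 min at room temperature in Tris/NaCl/DTT/glycerol buffer, washed, crosslinked with 0.1% formaldehyde, ligated by proximity, amplified by PCR and sequenced. Dividing each hexamer's read frequency for a factor by its frequency for the tag-only sample gives the binding signal.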

[2] = biological target: ETV5 (Homo sapiens, UniProt P41161 1-510); details: protein: recombinant; tags: N-terminal GST; dsDNA, one strand shown
Sequence of ETV5 (P41161 whole entry): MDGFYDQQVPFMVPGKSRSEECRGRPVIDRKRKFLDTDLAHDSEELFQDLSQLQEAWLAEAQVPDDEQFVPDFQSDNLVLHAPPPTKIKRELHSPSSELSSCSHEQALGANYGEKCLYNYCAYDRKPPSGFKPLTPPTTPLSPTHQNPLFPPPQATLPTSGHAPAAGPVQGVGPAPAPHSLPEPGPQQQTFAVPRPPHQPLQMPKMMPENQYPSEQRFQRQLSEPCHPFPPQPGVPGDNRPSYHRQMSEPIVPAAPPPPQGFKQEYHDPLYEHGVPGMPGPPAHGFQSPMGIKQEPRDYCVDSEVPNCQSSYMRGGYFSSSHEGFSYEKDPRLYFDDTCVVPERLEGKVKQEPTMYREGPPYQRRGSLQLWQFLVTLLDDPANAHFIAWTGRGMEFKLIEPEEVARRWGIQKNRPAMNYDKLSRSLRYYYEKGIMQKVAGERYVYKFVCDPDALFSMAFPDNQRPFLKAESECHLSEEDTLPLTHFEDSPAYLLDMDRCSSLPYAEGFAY
Method in brief: as §1

[3] = biological target: HSF1 (Homo sapiens, UniProt Q00613 1-529); details: protein: recombinant; tags: N-terminal GST; chain copies: 3; dsDNA, one strand shown
Sequence of HSF1 (Q00613 whole entry): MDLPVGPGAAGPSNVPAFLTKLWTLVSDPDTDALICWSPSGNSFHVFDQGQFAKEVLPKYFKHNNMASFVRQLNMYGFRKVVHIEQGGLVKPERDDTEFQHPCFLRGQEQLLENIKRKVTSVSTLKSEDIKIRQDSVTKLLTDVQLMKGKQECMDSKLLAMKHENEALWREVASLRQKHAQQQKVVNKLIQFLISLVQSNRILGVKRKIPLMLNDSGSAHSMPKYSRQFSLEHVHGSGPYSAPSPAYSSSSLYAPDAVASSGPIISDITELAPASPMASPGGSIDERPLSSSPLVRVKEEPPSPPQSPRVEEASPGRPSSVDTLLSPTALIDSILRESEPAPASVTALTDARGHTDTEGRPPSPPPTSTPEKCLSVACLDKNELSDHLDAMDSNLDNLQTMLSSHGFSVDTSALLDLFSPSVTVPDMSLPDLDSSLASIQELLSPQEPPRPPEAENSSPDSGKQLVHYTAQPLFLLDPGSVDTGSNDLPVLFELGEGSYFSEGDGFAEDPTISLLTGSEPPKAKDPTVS
Method in brief: as §1

[4] = biological target: T2, SPIC (Homo sapiens, UniProt Q8N5J4 1-248); details: protein: recombinant; tags: N-terminal GST; dsDNA, one strand shown
T2 sequence: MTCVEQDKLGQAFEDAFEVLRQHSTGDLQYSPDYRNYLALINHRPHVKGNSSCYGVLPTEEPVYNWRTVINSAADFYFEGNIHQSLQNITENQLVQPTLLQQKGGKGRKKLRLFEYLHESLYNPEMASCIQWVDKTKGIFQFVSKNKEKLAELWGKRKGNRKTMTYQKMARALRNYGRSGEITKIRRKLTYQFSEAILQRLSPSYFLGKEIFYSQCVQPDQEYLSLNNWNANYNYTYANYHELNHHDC
Method in brief: as §1

[5] = biological target: ELF4 (Homo sapiens, UniProt Q99607 1-663); details: protein: recombinant; tags: N-terminal GST; dsDNA, one strand shown
Sequence of ELF4 (Q99607 whole entry): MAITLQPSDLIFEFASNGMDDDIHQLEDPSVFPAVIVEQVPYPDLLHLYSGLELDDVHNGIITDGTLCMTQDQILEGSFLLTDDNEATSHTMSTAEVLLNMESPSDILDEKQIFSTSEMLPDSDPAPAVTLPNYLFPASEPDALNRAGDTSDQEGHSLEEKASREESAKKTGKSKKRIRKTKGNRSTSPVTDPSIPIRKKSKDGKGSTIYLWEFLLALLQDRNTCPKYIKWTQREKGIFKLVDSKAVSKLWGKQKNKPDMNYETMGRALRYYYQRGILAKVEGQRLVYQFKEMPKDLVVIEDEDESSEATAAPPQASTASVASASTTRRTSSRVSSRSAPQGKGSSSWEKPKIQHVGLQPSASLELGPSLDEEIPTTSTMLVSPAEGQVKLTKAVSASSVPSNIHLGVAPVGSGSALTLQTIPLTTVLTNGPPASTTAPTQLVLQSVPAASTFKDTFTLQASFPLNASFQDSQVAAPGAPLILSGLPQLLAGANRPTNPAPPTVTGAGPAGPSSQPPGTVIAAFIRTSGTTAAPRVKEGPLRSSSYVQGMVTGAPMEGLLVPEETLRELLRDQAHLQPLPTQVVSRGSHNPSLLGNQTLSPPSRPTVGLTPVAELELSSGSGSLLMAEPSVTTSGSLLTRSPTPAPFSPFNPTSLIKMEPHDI
Method in brief: as §1

[6] = biological target: T3, ELK4 (Homo sapiens, UniProt P28324-2 1-405); details: protein: recombinant; tags: N-terminal GST; dsDNA, one strand shown
T3 sequence: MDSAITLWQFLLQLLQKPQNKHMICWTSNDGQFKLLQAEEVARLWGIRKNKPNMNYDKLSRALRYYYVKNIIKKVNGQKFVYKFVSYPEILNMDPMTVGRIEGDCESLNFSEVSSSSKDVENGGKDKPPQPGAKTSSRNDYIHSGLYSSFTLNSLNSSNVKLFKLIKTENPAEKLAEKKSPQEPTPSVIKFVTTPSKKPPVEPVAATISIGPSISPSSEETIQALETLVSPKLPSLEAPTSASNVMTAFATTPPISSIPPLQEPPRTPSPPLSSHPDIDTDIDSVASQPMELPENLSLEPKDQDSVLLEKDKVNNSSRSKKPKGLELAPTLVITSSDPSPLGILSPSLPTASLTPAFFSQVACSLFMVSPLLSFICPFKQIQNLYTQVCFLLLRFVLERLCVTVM
Method in brief: as §1

[7] = biological target: T4, ETV2 (Homo sapiens, UniProt O00321 1-342); details: protein: recombinant; tags: N-terminal GST; dsDNA, one strand shown
T4 sequence: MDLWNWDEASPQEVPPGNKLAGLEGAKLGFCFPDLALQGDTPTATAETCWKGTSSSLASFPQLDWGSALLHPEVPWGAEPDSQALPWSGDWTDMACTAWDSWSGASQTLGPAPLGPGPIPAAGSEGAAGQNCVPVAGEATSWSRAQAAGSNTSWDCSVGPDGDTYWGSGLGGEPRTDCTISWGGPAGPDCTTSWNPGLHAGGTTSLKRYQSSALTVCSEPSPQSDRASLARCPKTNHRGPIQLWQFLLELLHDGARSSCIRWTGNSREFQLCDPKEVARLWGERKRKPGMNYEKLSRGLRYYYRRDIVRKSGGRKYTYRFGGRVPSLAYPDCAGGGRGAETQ
Method in brief: as §1

[8] = biological target: T5, ELF3 (Homo sapiens, UniProt P78545 1-371); details: protein: recombinant; tags: N-terminal GST; dsDNA, one strand shown
T5 sequence: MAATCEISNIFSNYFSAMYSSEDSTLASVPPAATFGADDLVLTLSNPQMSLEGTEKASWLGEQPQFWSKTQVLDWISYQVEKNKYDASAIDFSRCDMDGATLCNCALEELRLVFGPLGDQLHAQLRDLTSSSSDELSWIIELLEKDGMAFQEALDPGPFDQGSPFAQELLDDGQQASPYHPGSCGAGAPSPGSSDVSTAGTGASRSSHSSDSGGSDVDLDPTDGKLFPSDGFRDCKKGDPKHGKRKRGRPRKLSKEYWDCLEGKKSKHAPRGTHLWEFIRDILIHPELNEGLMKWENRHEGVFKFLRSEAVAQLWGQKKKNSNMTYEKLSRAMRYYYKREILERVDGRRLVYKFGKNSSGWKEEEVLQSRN
Method in brief: as §1

[9] = biological target: CRX (Homo sapiens, UniProt O43186 1-299); details: protein: recombinant; tags: N-terminal GST; dsDNA, one strand shown
Sequence of CRX (O43186 whole entry): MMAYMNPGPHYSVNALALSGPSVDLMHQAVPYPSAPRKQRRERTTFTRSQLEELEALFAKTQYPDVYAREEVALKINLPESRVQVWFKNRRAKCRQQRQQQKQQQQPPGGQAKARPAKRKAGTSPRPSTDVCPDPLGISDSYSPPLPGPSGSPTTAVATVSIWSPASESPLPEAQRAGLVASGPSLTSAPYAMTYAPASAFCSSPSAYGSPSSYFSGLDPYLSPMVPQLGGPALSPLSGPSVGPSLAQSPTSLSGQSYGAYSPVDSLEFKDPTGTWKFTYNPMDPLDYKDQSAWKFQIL
Method in brief: as §1

[10] = biological target: ETV1 (Homo sapiens, UniProt P50549 1-477); details: protein: recombinant; tags: N-terminal GST; dsDNA, one strand shown
Sequence of ETV1 (P50549 whole entry): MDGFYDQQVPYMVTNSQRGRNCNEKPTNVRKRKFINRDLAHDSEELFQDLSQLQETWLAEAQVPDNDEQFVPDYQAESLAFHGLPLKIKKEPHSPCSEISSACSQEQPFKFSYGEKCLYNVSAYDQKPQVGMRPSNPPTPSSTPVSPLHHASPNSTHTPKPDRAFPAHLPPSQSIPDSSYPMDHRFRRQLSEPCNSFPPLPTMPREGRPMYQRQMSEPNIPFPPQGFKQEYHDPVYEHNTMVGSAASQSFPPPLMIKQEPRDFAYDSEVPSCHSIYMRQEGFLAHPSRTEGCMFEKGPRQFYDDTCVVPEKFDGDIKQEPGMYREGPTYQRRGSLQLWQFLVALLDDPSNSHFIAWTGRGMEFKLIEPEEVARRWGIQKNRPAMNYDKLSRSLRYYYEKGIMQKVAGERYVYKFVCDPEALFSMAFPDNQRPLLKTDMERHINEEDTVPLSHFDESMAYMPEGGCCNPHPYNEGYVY
Method in brief: as §1

[11] = biological target: T6, ERF (Homo sapiens, UniProt P50548 1-548); details: protein: recombinant; tags: N-terminal GST; dsDNA, one strand shown
T6 sequence: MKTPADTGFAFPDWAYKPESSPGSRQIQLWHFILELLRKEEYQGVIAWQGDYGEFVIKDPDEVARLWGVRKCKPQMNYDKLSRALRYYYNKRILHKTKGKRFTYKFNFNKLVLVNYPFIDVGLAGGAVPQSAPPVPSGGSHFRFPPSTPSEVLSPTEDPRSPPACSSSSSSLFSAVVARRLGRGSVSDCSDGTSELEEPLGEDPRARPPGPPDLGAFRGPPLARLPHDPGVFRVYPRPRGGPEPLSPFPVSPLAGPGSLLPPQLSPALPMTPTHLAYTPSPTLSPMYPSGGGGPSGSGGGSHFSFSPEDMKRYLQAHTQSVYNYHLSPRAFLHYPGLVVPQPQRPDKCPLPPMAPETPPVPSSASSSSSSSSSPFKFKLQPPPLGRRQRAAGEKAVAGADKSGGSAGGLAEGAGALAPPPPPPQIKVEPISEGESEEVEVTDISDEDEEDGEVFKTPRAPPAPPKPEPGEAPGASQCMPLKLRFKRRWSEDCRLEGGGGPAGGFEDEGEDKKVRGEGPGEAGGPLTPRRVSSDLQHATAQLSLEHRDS
Method in brief: as §1

[12] = biological target: T7, ETV3L (Homo sapiens, UniProt Q6ZN32 1-361); details: protein: recombinant; tags: N-terminal GST; dsDNA, one strand shown
T7 sequence: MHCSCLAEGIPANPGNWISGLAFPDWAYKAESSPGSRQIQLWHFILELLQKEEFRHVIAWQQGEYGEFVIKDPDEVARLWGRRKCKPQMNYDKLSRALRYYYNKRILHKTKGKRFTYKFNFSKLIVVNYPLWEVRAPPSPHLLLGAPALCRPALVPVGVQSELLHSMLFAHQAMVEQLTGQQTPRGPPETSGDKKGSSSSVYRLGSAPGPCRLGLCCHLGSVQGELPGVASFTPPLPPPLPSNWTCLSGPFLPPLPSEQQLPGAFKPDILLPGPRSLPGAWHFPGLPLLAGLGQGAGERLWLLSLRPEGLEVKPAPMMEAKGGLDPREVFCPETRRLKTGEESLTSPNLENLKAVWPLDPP
Method in brief: as §1

[13] = biological target: T8, ETS2 (Homo sapiens, UniProt P15036 1-469); details: protein: recombinant; tags: N-terminal GST; dsDNA, one strand shown
T8 sequence: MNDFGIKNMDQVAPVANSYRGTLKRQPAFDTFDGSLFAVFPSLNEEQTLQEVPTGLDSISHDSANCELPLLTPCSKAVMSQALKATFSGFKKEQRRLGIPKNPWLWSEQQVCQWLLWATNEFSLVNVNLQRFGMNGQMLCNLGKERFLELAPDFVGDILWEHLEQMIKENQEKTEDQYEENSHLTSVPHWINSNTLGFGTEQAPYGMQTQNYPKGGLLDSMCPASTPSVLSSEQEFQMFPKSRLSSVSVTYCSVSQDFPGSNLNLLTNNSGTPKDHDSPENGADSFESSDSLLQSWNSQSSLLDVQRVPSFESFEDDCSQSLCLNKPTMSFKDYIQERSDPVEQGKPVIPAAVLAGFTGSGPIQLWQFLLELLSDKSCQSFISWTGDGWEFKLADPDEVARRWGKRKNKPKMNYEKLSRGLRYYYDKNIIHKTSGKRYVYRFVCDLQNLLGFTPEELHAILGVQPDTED
Method in brief: as §1

[14] = biological target: T9, SPDEF (Homo sapiens, UniProt O95238 1-335); details: protein: recombinant; tags: N-terminal GST; dsDNA, one strand shown
T9 sequence: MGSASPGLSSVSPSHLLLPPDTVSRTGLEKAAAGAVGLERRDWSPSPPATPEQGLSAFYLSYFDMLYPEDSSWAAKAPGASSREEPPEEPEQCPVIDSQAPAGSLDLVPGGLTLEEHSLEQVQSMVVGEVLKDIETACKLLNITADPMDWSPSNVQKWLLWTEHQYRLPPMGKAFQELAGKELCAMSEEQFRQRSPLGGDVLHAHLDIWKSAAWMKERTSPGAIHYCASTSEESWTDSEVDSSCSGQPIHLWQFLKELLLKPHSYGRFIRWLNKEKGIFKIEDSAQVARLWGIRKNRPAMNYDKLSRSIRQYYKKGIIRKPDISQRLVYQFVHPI
Method in brief: as §1

[15] = biological target: T10, ETV7 (Homo sapiens, UniProt Q9Y603 1-341); details: protein: recombinant; tags: N-terminal GST; dsDNA, one strand shown
T10 sequence: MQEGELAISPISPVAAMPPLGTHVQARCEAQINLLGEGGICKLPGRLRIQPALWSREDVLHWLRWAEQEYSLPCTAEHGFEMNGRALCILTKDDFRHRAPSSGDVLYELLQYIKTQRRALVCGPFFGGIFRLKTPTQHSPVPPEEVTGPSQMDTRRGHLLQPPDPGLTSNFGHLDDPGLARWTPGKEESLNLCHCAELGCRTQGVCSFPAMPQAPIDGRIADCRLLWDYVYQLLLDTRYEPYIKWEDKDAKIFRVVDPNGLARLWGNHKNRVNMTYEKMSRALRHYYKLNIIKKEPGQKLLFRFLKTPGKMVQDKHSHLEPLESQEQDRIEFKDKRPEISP
Method in brief: as §1

[16] = biological target: T11, ELF5 (Homo sapiens, UniProt Q9UKW6-2 1-255); details: protein: recombinant; tags: N-terminal GST; dsDNA, one strand shown
T11 sequence: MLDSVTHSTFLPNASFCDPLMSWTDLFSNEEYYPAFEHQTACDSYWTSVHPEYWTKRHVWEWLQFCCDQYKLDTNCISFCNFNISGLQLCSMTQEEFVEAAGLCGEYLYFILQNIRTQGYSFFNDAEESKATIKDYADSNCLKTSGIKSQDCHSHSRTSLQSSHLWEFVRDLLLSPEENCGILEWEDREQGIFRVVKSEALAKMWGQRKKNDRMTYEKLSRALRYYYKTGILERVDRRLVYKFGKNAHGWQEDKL
Method in brief: as §1

[17] = biological target: T12, ETV3 (Homo sapiens, UniProt P41162-2 1-143); details: protein: recombinant; tags: N-terminal GST; dsDNA, one strand shown
T12 sequence: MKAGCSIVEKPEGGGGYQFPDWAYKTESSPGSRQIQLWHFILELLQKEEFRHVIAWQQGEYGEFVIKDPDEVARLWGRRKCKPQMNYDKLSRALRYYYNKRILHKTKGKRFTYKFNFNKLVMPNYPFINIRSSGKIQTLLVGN
Method in brief: as §1

[18] = biological target: ETV6 (Homo sapiens, UniProt P41212 1-452); details: protein: recombinant; tags: N-terminal GST; dsDNA, one strand shown
Sequence of ETV6 (P41212 whole entry): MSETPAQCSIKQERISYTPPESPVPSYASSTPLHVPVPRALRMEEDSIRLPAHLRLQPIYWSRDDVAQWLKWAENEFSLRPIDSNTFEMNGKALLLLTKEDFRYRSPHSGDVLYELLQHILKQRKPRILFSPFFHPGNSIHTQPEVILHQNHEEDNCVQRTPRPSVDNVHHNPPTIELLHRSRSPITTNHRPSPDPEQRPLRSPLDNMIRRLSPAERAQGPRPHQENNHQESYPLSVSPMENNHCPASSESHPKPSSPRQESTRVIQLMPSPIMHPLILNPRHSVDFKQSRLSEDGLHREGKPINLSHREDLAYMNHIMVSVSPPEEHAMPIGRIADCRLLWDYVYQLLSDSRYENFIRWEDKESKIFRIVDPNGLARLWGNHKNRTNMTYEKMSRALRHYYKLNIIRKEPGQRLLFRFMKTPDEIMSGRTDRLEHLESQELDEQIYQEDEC
Method in brief: as §1

Sequence	binding signal [1]	binding signal [2]	binding signal [3]	binding signal [4]	binding signal [5]	binding signal [6]	binding signal [7]	binding signal [8]	binding signal [9]	binding signal [10]	binding signal [11]	binding signal [12]	binding signal [13]	binding signal [14]	binding signal [15]	binding signal [16]	binding signal [17]	binding signal [18]
TCACGT	1.19 fold enrichment (6-mer frequency, TF over GST control)	1.24 fold enrichment (6-mer frequency, TF over GST control)	1.13 fold enrichment (6-mer frequency, TF over GST control)	1.19 fold enrichment (6-mer frequency, TF over GST control)	1.23 fold enrichment (6-mer frequency, TF over GST control)	1.27 fold enrichment (6-mer frequency, TF over GST control)	1.02 fold enrichment (6-mer frequency, TF over GST control)	1.01 fold enrichment (6-mer frequency, TF over GST control)	1.15 fold enrichment (6-mer frequency, TF over GST control)	1.26 fold enrichment (6-mer frequency, TF over GST control)	1.28 fold enrichment (6-mer frequency, TF over GST control)	1.22 fold enrichment (6-mer frequency, TF over GST control)	1.2 fold enrichment (6-mer frequency, TF over GST control)	1.15 fold enrichment (6-mer frequency, TF over GST control)	1.22 fold enrichment (6-mer frequency, TF over GST control)	1.19 fold enrichment (6-mer frequency, TF over GST control)	1.19 fold enrichment (6-mer frequency, TF over GST control)	1.24 fold enrichment (6-mer frequency, TF over GST control)
GCTTCG	1.26 fold enrichment (6-mer frequency, TF over GST control)	1.29 fold enrichment (6-mer frequency, TF over GST control)	1.6 fold enrichment (6-mer frequency, TF over GST control)	1.17 fold enrichment (6-mer frequency, TF over GST control)	1.26 fold enrichment (6-mer frequency, TF over GST control)	1.38 fold enrichment (6-mer frequency, TF over GST control)	1.33 fold enrichment (6-mer frequency, TF over GST control)	1.47 fold enrichment (6-mer frequency, TF over GST control)	1.25 fold enrichment (6-mer frequency, TF over GST control)	1.29 fold enrichment (6-mer frequency, TF over GST control)	1.56 fold enrichment (6-mer frequency, TF over GST control)	1.31 fold enrichment (6-mer frequency, TF over GST control)	1.32 fold enrichment (6-mer frequency, TF over GST control)	1.35 fold enrichment (6-mer frequency, TF over GST control)	1.44 fold enrichment (6-mer frequency, TF over GST control)	1.3 fold enrichment (6-mer frequency, TF over GST control)	1.37 fold enrichment (6-mer frequency, TF over GST control)	1.29 fold enrichment (6-mer frequency, TF over GST control)
